This is an account of results in article PMC7862700, “An all-to-all approach to the identification of sequence-specific readers for epigenetic DNA modifications on cytosine”.

Holding throughout (experiment): DAPPL (digital affinity profiling via proximity ligation, sequencing); 10 mM Tris-HCl pH 7.5, 50 mM NaCl, 1 mM DTT, 4% glycerol, room temperature, 30 min; GST-TFs on glutathione beads, 16-mer random dsDNA library, 0.1% formaldehyde crosslink after washing; high values mean tight binding
Details in all cases: protein: recombinant; tags: N-terminal GST; dsDNA, one strand shown

The target in experiment [1] is T1, ELK4 (Homo sapiens, UniProt P28324-2 1-405).
T1 sequence: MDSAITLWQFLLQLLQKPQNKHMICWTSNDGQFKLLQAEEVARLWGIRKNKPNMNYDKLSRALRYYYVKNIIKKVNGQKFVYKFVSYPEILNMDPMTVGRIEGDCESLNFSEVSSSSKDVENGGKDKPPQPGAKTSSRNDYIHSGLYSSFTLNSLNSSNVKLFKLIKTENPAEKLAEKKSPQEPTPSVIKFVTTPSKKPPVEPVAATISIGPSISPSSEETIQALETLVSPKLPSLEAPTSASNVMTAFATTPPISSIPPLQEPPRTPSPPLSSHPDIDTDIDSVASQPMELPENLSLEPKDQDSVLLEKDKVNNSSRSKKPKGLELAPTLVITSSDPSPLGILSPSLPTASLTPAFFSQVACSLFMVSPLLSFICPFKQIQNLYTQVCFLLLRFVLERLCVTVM
A digest of the protocol: (§1)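 Binding signal is given per hexamer as its read frequency for a factor divided by its frequency in the tag-only sample. GST-fused human transcription factors were expressed in yeast, captured on glutathione beads, barcoded with DNA and pooled with that sample, then incubated with 200 nmole of a 16-mer random double-stranded DNA library in Tris/NaCl/DTT/glycerol buffer for 30 min at room temperature. The pools were then washed, crosslinked, proximity-ligated, amplified by PCR and sequenced on an Illumina NextSeq500.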

The target in experiment [2] is T2, GABPA (Homo sapiens, UniProt Q06546 1-454).
T2 sequence: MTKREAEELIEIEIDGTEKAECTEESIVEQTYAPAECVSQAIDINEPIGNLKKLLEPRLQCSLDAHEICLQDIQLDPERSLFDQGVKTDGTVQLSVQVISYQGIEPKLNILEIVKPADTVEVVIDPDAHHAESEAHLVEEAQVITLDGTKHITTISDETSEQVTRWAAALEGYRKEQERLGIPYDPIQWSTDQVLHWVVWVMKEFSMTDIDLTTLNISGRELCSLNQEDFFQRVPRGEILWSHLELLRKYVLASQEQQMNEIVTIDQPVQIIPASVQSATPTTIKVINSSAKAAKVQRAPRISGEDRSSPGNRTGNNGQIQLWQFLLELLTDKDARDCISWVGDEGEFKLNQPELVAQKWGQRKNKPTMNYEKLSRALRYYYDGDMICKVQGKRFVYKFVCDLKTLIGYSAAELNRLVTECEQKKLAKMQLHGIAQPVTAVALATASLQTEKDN
The essentials: as §1

In experiment [3] the target is ELF1 (Homo sapiens, UniProt P32519 1-619). The essentials: as §1
ELF1, sequence (P32519 whole entry): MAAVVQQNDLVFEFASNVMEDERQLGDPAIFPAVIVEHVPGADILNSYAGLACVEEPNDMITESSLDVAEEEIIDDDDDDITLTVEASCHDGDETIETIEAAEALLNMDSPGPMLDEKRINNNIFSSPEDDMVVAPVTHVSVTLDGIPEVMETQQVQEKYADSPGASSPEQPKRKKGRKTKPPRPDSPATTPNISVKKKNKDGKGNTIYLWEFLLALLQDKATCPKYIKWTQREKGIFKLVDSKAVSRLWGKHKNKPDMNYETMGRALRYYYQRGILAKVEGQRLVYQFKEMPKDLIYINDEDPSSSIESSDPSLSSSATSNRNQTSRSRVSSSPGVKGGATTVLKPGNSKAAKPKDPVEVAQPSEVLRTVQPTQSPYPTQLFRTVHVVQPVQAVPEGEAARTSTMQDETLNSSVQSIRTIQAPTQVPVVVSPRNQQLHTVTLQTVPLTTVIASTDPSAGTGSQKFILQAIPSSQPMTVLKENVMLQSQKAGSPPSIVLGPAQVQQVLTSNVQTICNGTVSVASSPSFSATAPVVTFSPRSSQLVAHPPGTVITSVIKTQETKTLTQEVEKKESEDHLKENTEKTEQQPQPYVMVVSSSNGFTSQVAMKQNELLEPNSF
Experiment [4] concerns the target SPI1 (Homo sapiens, UniProt P17947 1-270). A digest of the protocol:
as §1

Experiment [5] deals with SPIB (Homo sapiens, UniProt Q01892 1-262). The essentials: as §1
SPIB, sequence (Q01892 whole entry): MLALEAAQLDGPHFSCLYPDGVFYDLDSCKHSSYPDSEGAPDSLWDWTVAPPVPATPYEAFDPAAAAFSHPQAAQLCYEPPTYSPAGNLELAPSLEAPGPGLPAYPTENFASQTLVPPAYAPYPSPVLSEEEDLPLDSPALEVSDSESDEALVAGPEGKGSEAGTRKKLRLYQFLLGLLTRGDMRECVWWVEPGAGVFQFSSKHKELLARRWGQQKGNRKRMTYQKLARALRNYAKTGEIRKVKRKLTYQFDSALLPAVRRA
The target of experiment [6] is T3, FEV (Homo sapiens, UniProt Q99581 1-238).
T3 sequence: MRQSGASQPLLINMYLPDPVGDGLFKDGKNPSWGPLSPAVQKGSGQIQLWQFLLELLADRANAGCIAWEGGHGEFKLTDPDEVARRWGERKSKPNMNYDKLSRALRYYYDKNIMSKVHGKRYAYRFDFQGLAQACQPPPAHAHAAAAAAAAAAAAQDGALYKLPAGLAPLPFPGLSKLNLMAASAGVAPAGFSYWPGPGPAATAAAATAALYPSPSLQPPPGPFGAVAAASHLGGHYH
The essentials:
as §1

The target in experiment [7] is ELF4 (Homo sapiens, UniProt Q99607 1-663). The essentials: as §1
ELF4, sequence (Q99607 whole entry): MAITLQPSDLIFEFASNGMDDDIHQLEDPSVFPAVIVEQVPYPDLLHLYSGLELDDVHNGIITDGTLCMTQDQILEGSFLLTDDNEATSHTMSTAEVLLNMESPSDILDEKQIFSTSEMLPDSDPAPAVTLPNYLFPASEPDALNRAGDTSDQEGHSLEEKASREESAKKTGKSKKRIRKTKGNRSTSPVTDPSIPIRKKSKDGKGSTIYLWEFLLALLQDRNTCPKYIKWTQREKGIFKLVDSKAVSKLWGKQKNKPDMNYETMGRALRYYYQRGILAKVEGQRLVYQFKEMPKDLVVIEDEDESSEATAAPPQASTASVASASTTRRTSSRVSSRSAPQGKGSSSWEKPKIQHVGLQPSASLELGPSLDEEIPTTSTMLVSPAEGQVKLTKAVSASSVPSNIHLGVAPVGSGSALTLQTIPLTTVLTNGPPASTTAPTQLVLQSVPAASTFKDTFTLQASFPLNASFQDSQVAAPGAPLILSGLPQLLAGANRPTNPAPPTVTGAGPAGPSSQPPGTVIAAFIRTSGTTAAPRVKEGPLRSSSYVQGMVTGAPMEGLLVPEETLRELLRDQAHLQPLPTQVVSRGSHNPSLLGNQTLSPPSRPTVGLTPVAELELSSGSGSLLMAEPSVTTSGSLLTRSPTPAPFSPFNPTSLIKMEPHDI
Experiment [8] has as its target T4, ETV2 (Homo sapiens, UniProt O00321 1-342).
T4 sequence: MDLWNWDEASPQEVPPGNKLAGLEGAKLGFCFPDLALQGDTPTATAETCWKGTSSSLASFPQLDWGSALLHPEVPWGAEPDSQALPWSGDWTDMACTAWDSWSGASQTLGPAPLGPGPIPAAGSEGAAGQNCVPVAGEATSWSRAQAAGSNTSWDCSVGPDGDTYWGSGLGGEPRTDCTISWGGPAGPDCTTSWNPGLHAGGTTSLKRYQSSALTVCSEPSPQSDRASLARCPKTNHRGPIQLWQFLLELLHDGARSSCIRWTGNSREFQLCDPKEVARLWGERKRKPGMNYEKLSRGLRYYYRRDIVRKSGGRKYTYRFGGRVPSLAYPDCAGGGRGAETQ
A digest of the protocol: as §1

Experiment [9] deals with T5, ELF3 (Homo sapiens, UniProt P78545 1-371).
T5 sequence: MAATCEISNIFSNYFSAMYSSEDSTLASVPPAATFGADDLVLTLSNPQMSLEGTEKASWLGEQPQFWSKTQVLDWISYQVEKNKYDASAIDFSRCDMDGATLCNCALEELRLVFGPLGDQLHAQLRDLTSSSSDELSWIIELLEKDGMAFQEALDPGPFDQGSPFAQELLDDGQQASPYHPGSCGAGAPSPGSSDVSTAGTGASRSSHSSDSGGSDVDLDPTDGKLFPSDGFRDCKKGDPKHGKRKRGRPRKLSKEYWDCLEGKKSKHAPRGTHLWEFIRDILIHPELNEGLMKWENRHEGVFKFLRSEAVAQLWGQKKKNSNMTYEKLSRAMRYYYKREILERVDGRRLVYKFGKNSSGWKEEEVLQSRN
A digest of the protocol:
as §1

Experiment [10] has as its target T6, ERF (Homo sapiens, UniProt P50548 1-548).
T6 sequence: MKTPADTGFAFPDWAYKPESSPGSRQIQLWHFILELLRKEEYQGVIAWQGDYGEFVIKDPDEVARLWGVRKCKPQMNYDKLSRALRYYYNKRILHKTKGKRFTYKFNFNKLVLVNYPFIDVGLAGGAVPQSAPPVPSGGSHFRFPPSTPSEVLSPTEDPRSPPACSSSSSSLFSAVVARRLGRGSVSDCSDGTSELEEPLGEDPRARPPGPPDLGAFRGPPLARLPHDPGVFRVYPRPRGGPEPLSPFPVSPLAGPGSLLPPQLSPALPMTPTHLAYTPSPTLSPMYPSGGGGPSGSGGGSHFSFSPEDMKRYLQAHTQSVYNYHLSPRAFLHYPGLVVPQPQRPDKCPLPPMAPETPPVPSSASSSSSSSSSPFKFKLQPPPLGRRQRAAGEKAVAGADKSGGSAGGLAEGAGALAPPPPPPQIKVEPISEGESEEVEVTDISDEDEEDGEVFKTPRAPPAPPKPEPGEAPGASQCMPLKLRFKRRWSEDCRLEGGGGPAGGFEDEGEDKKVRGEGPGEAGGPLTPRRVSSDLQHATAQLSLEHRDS
A digest of the protocol: as §1

Experiment [11] has as its target T7, ETV3L (Homo sapiens, UniProt Q6ZN32 1-361).
T7 sequence: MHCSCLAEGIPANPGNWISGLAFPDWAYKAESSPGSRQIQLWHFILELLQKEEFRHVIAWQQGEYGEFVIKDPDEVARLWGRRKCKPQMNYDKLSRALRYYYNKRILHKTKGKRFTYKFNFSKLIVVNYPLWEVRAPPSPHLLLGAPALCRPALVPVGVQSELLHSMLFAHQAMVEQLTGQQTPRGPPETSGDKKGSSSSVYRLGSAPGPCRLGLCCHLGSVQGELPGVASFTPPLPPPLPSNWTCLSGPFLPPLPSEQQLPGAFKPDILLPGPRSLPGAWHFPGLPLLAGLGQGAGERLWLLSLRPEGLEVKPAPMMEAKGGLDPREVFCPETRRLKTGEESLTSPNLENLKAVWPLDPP
A digest of the protocol: as §1

For experiment [12], the target named is T8, SPDEF (Homo sapiens, UniProt O95238 1-335).
T8 sequence: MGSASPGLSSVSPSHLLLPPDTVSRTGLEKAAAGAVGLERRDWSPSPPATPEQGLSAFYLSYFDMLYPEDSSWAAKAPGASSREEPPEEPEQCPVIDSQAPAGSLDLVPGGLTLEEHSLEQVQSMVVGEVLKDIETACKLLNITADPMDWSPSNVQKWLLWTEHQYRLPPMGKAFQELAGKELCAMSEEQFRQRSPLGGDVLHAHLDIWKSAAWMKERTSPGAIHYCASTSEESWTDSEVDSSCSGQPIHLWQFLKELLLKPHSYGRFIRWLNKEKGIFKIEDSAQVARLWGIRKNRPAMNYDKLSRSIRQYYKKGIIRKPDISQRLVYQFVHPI
The essentials:
as §1

In experiment [13] the target is T9, ETV7 (Homo sapiens, UniProt Q9Y603 1-341).
T9 sequence: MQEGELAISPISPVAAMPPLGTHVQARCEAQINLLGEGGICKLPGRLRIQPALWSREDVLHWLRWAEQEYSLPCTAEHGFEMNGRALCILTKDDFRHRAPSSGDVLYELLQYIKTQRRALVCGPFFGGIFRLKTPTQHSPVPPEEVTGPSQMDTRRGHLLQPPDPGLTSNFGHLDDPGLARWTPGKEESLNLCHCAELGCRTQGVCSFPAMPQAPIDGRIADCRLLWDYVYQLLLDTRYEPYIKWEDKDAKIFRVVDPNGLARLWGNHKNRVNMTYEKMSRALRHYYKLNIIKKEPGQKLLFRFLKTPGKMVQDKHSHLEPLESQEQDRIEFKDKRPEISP
A digest of the protocol:
as §1

The target in experiment [14] is T10, ELF5 (Homo sapiens, UniProt Q9UKW6-2 1-255).
T10 sequence: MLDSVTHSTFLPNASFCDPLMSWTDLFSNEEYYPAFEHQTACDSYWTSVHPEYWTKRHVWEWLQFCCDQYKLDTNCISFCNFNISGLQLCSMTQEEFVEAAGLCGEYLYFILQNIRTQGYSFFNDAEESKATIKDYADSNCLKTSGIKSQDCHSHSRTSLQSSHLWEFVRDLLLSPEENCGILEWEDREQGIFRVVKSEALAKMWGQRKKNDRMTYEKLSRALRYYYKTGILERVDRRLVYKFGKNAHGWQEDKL
A digest of the protocol:
as §1

For experiment [15], the target named is T11, ETV3 (Homo sapiens, UniProt P41162-2 1-143).
T11 sequence: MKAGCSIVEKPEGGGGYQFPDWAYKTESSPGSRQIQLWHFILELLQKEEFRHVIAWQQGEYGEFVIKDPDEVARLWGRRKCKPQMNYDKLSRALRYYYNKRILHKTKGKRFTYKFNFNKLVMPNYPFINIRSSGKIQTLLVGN
A digest of the protocol: as §1

For GTTGAA, the binding signal in experiment [1] was 1.01 fold enrichment (6-mer frequency, TF over GST control).
For GTGGTC, the binding signal in experiment [1] was 1.06 fold enrichment (6-mer frequency, TF over GST control).
For the sequence TCGCGG, the binding signal in [2] was 1.07 fold enrichment (6-mer frequency, TF over GST control); in [3] it was 1.02 fold enrichment (6-mer frequency, TF over GST control); in experiment [4] it was 1 fold enrichment (6-mer frequency, TF over GST control); in [5], 1.02 fold enrichment (6-mer frequency, TF over GST control); in experiment [6], 1.02 fold enrichment (6-mer frequency, TF over GST control); in [7], 1.03 fold enrichment (6-mer frequency, TF over GST control). The binding signal in [1] is 1.05 fold enrichment (6-mer frequency, TF over GST control); in [8], 1.11 fold enrichment (6-mer frequency, TF over GST control); in [9], 1.03 fold enrichment (6-mer frequency, TF over GST control); in experiment [10], 1.09 fold enrichment (6-mer frequency, TF over GST control); in experiment [11], 1.04 fold enrichment (6-mer frequency, TF over GST control); in experiment [12], 1.01 fold enrichment (6-mer frequency, TF over GST control). Besides, the binding signal in [13] was 1.02 fold enrichment (6-mer frequency, TF over GST control); in experiment [14], 1 fold enrichment (6-mer frequency, TF over GST control); in [15], 1.04 fold enrichment (6-mer frequency, TF over GST control).
